Compound activity as filed in PubChem.
Pol kappa inh: inhibitors of human DNA polymerase kappa. 0.53% of 400,000 active. Potency, µM (series often up to 107 µM), without a hit: at the top dose activity, negative = inhibition, hits mostly inhibitors. purified Pol kappa, fluorescent DNA synthesis assay, 10 min. Q9UBT6; further: on the % scale 0 is the no-effect control and ±100 the full control effect
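Fluorescent qHTS in 1536-well format: enzyme (10 nM) and compound sat 15 min at room temperature before 50 nM substrate (final) was added. Signal taken at 0 and 10 min; no-enzyme buffer wells were negative controls.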
FEN1 inh: blocks human flap endonuclease 1. P39748. Recombinant FEN1 flap cleavage, fluorescence, 15 min. Potency, µM (doses to about 114 µM), for inactives: at the highest dose activity change, negative = inhibition, most hits filed as inhibitors. 0.35% of 390,000 active; further: on the % scale 0 is the no-effect control and ±100 the full control effect; nearly all actives have a fitted effect of over 65% in size
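In this screen, 50 nM flap DNA substrate was added to 10 nM FEN1 pretreated with compound for 15 min at room temperature; cleavage was followed with reads at 0 and 15 min, and Hill fitting gave concentration–response parameters.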
POLH inh: DNA polymerase eta (human) inhibition; Q9Y253; recombinant Pol eta, fluorescent DNA replication assay; Potency, µM (series often up to 114 µM), without a hit: at the top dose activity change, negative = inhibition, hits mostly inhibitors; 1.2% of 390,000 active; AID 588591; further: on the % scale 0 is the no-effect control and ±100 the full control effect
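Fluorescent replication assay: 50 nM final substrate added after a 15 min room-temperature compound preincubation with 10 nM enzyme. Signal taken at 0 min and again at 10 min.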
POLB inh: inhibitors of human DNA polymerase beta. Potency, µM (series often up to 114 µM), for inactives: top-dose activity change, negative = inhibition, actives largely listed as inhibitors. 1.3% of 340,000 active. Pol beta primer extension/strand displacement, fluorescence kinetic; further: on the % scale 0 is the no-effect control and ±100 the full control effect
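Preincubation: enzyme (10 nM) with compound, 15 min, RT. Reaction: substrate added to 50 nM final. Reads: 0 and 10 min. Analysis: normalized, Hill fit.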
TDP1 block: blocks human tyrosyl-DNA phosphodiesterase 1; Potency, µM (series often up to 130 µM), for the others: top-dose activity change, negative = inhibition, hits mostly inhibitors; 0.28% of 350,000 active; recombinant TDP1, AlphaScreen DNA substrate cleavage; Q9NUW8; AID 485290; further: on the % scale 0 is the no-effect control and ±100 the full control effect; nearly all actives have a fitted effect of over 40% in size
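Tdp1 1 nM final; 15 min RT w/ cpd; substrate 15 nM, 5 min; beads 10 ug/ml, 10 min; AlphaScreen read. Neg ctrl: no enzyme.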
POLI inh: DNA polymerase iota (human) inhibition. Q9UNA4. Pol iota fluorescent replication assay, 10 min. Potency, µM (top dose mostly 115 µM), for inactives: top-dose activity, negative = inhibition, actives largely listed as inhibitors. 1% of 390,000 active. AID 588590
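Pol iota at 10 nM preincubated 15 min with compounds at room temperature; reaction started with fluorescent substrate, 50 nM final. Fluorescence read kinetically at 0 and 10 min; buffer-only wells as negative control.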
An asterisk follows results filed as active; ? = inconclusive; . = no result shown; ! = a repeat was not active; [ ] = remark or other dose. Most compounds without a hit are left out; they make up all but 2.4% or so of the library. The call rests on the fitted dose curve; in most records, active means well fitted curve in the direction sought with a large enough effect; inconclusive means small, poorly fitted or top-dose-only effect, or another doubt; inactive means no such curve, though single readings can be large; an effect the other way counts as inactive or inconclusive. Potency means the concentration at half of the fitted maximal effect.

SMILES	Pol kappa inh	FEN1 inh	POLH inh	POLB inh	TDP1 block	POLI inh
COc1cc2c(NC3CCN(C)CC3)nc(N3CCCCC3)nc2cc1OCCOCCN1CCCC1	-19%	20µM*	.	.	.	?
COc1cc2c(NC3CCN(C(C)C)CC3)nc(N3CCCN(C)CC3)nc2cc1OCCOCCN1CCCC1	?	20µM*	.	.	.	?
Cc1[nH]c2ccccc2c1/C=N/Nc1nncn1N	-5%	0%	-23%	?	8%	5µM*
Nc1nc(NCCO)nc(NCC2CCCO2)c1[N+](=O)[O-] (stereo not given)	-20%	-3%	-4%	22µM*	0%	15%
O=S(=O)(N/N=C1/CC(c2ccccc2)Oc2ccccc21)c1ccccc1 (stereo not given)	-11%	-28%	-26%	.	.	-15%
O=C(CSc1nnc(-c2ccncc2)n1-c1ccc(F)cc1)NC(=O)NCc1ccco1	?	-32%	79µM*	28µM*	.	20µM*
Clc1ccccc1Cc1cn2cc(-c3ccccc3)nc2s1	-4%	-17%	-10%	14%	-3%	6%
Cc1cc(=O)n2[nH]c(-c3ccsc3-n3c(C)ccc3C)cc2n1	28µM*	?	7.9µM*	?	.	7.9µM*
Nc1c(O)cccc1C(=O)O	?	-22%	-2%	.	.	40µM*
N#C/C(=C/c1cn(Cc2ccc(F)cc2)c2ccccc12)C(=O)Nc1cccc(Cl)c1	?	89µM*	-17%	1%	-3%[12.3 µM]	56µM*
COc1ccccc1CNC(=O)C(=O)NCC(c1cccnc1)N1CCN(c2ccccc2)CC1 (stereo not given)	-38%	1%	-17%	-12%	9%	1%
COc1ccc(C2CC(c3ccccc3O)=NN2c2ccccc2)cc1 (stereo not given)	-8%	-13%	-11%	.	.	52%
Cc1ccc(-c2cc(C(F)(F)F)n3nc(-c4ccc(Cl)cc4)cc3n2)cc1	-28%	4%	-9%	-4%	.	29%
O=C(COC(=O)c1ccc(Cl)nc1)Nc1ncc(Cl)cc1Cl	-10%	3%	35µM*	?	-8%	87%
Cc1nnc(N/N=C/c2cccc(OCc3ccc(Cl)c(Cl)c3)c2)n1N	-6%	-21%	?	-8%	8%	6.3µM*
COC(=O)[C@@H]1C[C@]2(Br)c3ccccc3N(S(=O)(=O)c3ccccc3)[C@@H]2N1C(=O)OC	3%	3%	-12%	.	.	-16%
COC(=O)c1ccc(Cl)cc1NC(=O)Nc1nnc(N(C)C2CCCCC2)s1	-10%	0%	-19%	6%	9%	41%
COCCNC(=O)C[C@@H]1C[C@H]2c3cc(NC(=O)Nc4ccc(F)cc4)ccc3O[C@H]2[C@H](CO)O1	.	.	-9%	.	.	.
Cc1cc(=O)n(CC(=O)Nc2ccc([N+](=O)[O-])cc2)c(-n2nc(C)cc2C)n1	-8%[60.1 µM]	10%	-22%	-15%	5%	10%
c1ccc(-c2noc(-c3ccc4ccccc4c3)n2)nc1	-13%	-3%	6%	22%	4%	12%
Cc1ccc(-c2nnc(SCC(=O)Nc3sc(C)c(C)c3C#N)n2C)cc1	-7%	-11%	?	22µM*	-1%	9%
Cc1ccc(S(=O)(=O)N2CCCCC2)cc1NC(=O)CCc1nc2ccccc2c(=O)[nH]1	-8%	7%	28µM*	.	.	?
